Assay outcomes from PubChem BioAssay.
Abeta yeast res – A-beta toxicity reversal in yeast. 410,000 tested, 0.063% active. AID 1347071. yeast expressing A-beta42, growth rescue, OD600, 48 h; response scale: 0% DMSO, 100% iron-clioquinol control. Potency, µM (series often up to 46.1 µM), usual class: activators; also: nearly all actives have a fitted effect of over 55% in size
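Growth rescue measured by 600 nm absorbance after 48 h yeast culture at 30 C with compound. Values normalized between DMSO and an equimolar ferric chloride plus clioquinol control.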
aSyn rescue – rescues yeast growth from alpha-synuclein toxicity. Yeast expressing alpha-synuclein, growth rescue, BacTiter-Glo, 24 h. Potency, µM (series often up to 46.1 µM), usual class: activators. 370,000 tested, 0.14% active. AID 652106; also: nearly all actives have a fitted effect of over 65% in size
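Rescue of yeast growth: cells expressing toxic alpha-synuclein, induced in galactose at OD600 0.02, incubated with compound 24 h at 30 C. ATP luminescence quantified growth; inhibitors of toxicity appear as activators.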
TDP43 rescue – inhibitors of TDP-43 toxicity in yeast; TDP-43 expressing yeast growth rescue, BacTiter-Glo, 24 h; Potency, µM (top dose mostly 46.1 µM), hits mostly activators; 410,000 tested, 1.8% active; AID 652104; also: nearly all actives have a fitted effect of over 50% in size
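In this qHTS, compounds that restore growth of yeast expressing TDP-43 appear as activators. Cells (OD600=0.02, galactose medium, raffinose-pregrown) are incubated with compound 24 hr at 30 deg C and growth is quantified by BacTiter-Glo.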
FUS yeast rescue – suppressors of FUS proteinopathy in yeast; S. cerevisiae FUS-expressing, growth rescue, OD600, 24 h; 390,000 tested, 0.24% active; Potency, µM (series often up to 76.6 µM), most hits filed as activators; also: nearly all actives have a fitted effect of over 55% in size
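Galactose (2%) drives FUS expression in yeast precultured in raffinose; seeding density OD 0.005. Test compounds incubated 24hr at 30C and 99% humidity before absorbance at 600 nm was measured.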
A number is an active result; n = inactive; u = inconclusive; x = no result shown; [ ] = dose if it differs, or a comment. A selection: hits, their analogues and other compounds. The true share with any hit is near 2.1%. Calls follow the shape of the dose curve; as a rule, active = well fitted curve in the direction sought with a large enough effect; inconclusive = small, poorly fitted or top-dose-only effect, or another doubt; inactive = no such curve, though single readings can be large; an effect the other way counts as inactive or inconclusive.

SMILES	Abeta yeast res	aSyn rescue	TDP43 rescue	FUS yeast rescue
CCOc1ccc(-c2nc3n(c(=O)c2C#N)CCCS3)cc1	n	n	n	n
CC12CCC(C(=O)Nc3ccc(Cl)cc3)([C@H](Br)C1=O)C2(C)C (some centres not stated)	u	n	u	n
Cc1sc2ncnc(N(C)CCc3ccccn3)c2c1C	n	n	n	n
CCN(CCn1cccn1)C(=O)C1CCC(=O)N(CCN2CCOCC2)C1 (configuration not stated)	n	n	n	n
Cc1ccccc1Sc1ncccc1[N+](=O)[O-]	n	n	13µM	n
CCCCc1ccc(Nc2ncnc3nc[nH]c23)cc1	n	n	16µM	n
CCCCOc1ccc(C(=O)Nc2cccc(C)n2)cc1	n	n	2.8µM	x
COC(=O)c1ccc(C2Nc3ccc(/C(C)=N/NC(=O)C(OC)c4ccccc4)cc3C3C=CCC32)cc1 (configuration not stated)	n	n	n	4.47µM
CCCCCCCCN1C(=O)[C@H](CC(=O)N2CCN(C(=O)C3CC3)CC2)C[C@@]2(C(=O)OC)CC(C)(C)CC=C12	n	n	n	16µM
Cc1cc(C)nc(Nc2nc3ccccc3s2)n1	n	n	n	n
Cc1cc(NS(=O)(=O)c2ccc3c(c2)OCCO3)no1	u	n	n	n
Cc1cnc(NC(=O)CSc2ccc(Cl)cc2)s1	u	n	11µM	n
CCCNC(=O)c1cnc2sc(N3CCCCC3)nn2c1=O	n	x	n	n
Cc1ccc(S(=O)(=O)c2c(N)n(Cc3ccco3)c3nc4ccccc4nc23)cc1C	n	n	n	25.1µM
N/C(=N\OC(=O)c1ccncc1)c1cccc([N+](=O)[O-])c1	n	n	u	n
CC1CCCCC1Nc1nc2ccc(Cl)cc2n2cnnc12 (configuration not stated)	n	n	13µM	n
Cc1ccc(SCC(=O)O/N=C(\N)c2cccnc2)cc1	n	n	10µM	n
CCOc1cc(CNc2ccc(O)cc2)ccc1OCc1ccc(Cl)cc1	n	x	35µM	n
O=C(NCCN1CCCCCC1)c1ccc(CS(=O)(=O)c2ccc(Br)cc2)o1	n	n	n	n
CN(C)CCNC(=O)c1ccc(Cl)s1	n	n	n	n
Cn1c(-c2ccccc2)cc2ccccc21	n	n	n	n
CCC(=O)Nc1ccc(NCc2ccc(-c3ccccc3)cc2)cc1	n	n	13µM	n
CN1c2ccccc2Oc2nnc(Cl)cc21	n	16µM	11µM	n
O=C(O)C1CCN(C(=O)c2ccccc2N2C(=O)[C@@H]3Cc4c([nH]c5ccccc45)C(c4cccc(Cl)c4)N3C2=O)CC1 (some centres not stated)	n	n	n	12.6µM
N#C/C(=C\c1ccco1)Sc1nc2ccccc2s1	n	n	16µM	n
SMILES	Abeta yeast res	aSyn rescue	TDP43 rescue	FUS yeast rescue
Cc1nc(-c2ccc(Br)cc2)ccc1C(=O)O	n	n	16µM	x
COc1ccc(-n2c(=S)[nH]c3ccccc32)cc1	n	n	u	u
Nc1ccc(Br)c2c1C(=O)c1ccccc1C2=O	n	n	6.3µM	n
COC(=O)c1sccc1NC(=O)Nc1ccccc1C	n	n	11µM	n
O=C(c1cccs1)N1CCN(c2nnc(-c3ccccc3)c3ccccc23)CC1	n	n	17.8µM	n
Cc1ccc(Cl)cc1N(C)C(=O)c1sc2nc3n(c(=O)c2c1C)CCCC3	n	x	20µM	n
O=C(Nc1ccc(Cl)c(Cl)c1)N1N=CCC1c1ccccc1 (configuration not stated)	n	n	22µM	u
O=S(=O)(NCCc1ccncc1)c1ccc(Br)cc1	n	n	n	n
CCOC(=O)c1c(C)cccc1OCC(N)=O	n	n	n	n
COc1ccc(-c2ccc(=O)n(Cc3cccc([N+](=O)[O-])c3)n2)cc1	x	n	18µM	n
CC(=O)N1CC2(CC(c3ccccc3C(F)(F)F)=NO2)CN1c1ccc(Cl)cc1 (configuration not stated)	n	13µM	n	u
COC(=O)c1ccc(C2CC(=O)NC3=C2C(=O)CCC3)cc1 (configuration not stated)	n	n	n	n
CCCCC1=CC2=C(c3ccco3)C(=O)C(C)(OC(=O)c3ccc(OC)cc3)C(=O)C2=CN1CC1CC1 (configuration not stated)	n	n	n	20µM
O=c1oc(-c2ccc(O)c(O)c2)cc2cccc(O)c12	n	n	n	n
COc1ccccc1C(=O)Nc1ccc2c(c1)nc(CCNC(=O)c1ccccc1)n2C	n	n	n	n
O=C(C1CCN(S(=O)(=O)c2cccs2)CC1)N1CCN(c2ccccc2F)CC1	n	x	n	n
CC(C)(C)C(=O)Nc1cc(-c2cccc(Br)c2)nn1-c1ccccc1	n	x	22µM	n
Cc1csc(NC(=O)C(Cc2ccccc2)n2cccc2)n1 (configuration not stated)	u	n	13µM	n
S=c1[nH]nc(COc2ccc3ccccc3c2)o1	n	n	11µM	n
COc1ccc(C)cc1NC(=O)c1cc2c(=O)n3ccccc3nc2n1C	n	n	n	n
Cc1nc(Oc2ccccc2)c2oc3ccccc3c2n1	n	n	u	n
Cc1ccc(-c2csc(NC(=O)CSC3=NCCS3)n2)cc1	n	x	7.1µM	n
O=C(CSc1n[nH]c(-c2ccccc2)n1)c1ccccc1	n	n	n	n
CCc1ccc(CNC(=O)c2cc3c(C)nc4ccccc4c3o2)cc1	n	n	20µM	u
COCCNC(=O)c1ccc2c(c1)nc(C)n2-c1cccc(Cl)c1	n	x	x	n
SMILES	Abeta yeast res	aSyn rescue	TDP43 rescue	FUS yeast rescue
Cc1ccc2ccc(C(Nc3ccccn3)c3ccccc3)c(O)c2n1 (configuration not stated)	n	n	u	n
COc1ccc(-c2cc(C(F)(F)F)nc(S(=O)(=O)CCCC(=O)Nc3cccnc3Cl)n2)cc1OC	n	n	n	n
CCOC(=O)c1c(C)[nH]c(C)c1C(=O)CN1C(=O)NC2(CCCCCC2)C1=O	n	n	n	n
CC12CCC(=O)C=C1CCC1C2C(O)CC2(C)C(c3csc(N)n3)CCC12 (configuration not stated)	n	n	n	u
COc1ccc(NC(=O)CSc2nnc(-c3cccs3)n2N)cc1S(N)(=O)=O	n	n	n	n
Cc1nc(N2CCCCC2C)c2c(C)c(C(=O)Nc3ccccc3C(F)(F)F)sc2n1 (configuration not stated)	n	n	14µM	n
COC(=O)CSc1ncc(S(=O)(=O)c2ccccc2)c(=O)[nH]1	n	n	n	n
Cc1ccc(NS(=O)(=O)c2cc(C(=O)NCc3cccnc3)ccc2C)cc1	n	n	n	x
